Compound activity deposited in PubChem BioAssay by several laboratories.
A selection: hits, their analogues and other compounds. The true share with any hit is near 1.8%.
beta cell repl = inducers of MIN6 beta-cell proliferation, primary screen, ATP luminescence, uHTS; MIN6 cells proliferation, ATPlite luminescence, 48 h; cells starved in 0.2% serum; 100% = growth in 10% serum; proliferation, % at 10 µM; 330,000 tested, 0.29% active; AID 2380, 2010;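 active = compounds whose signal lies at least 3.5 SD above the mean of all wells on their plate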
CendR NRP1 mod = modulators of CendR peptide binding to NRP-1, primary screen, biochemical, fluorescence polarization, uHTS. Neuropilin-1 (Homo sapiens), O14786. FAM-RPARPAR peptide binding to NRP-1. inhibition, % at 25 µM. 360,000 tested, 0.85% active;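 active = inhibition or corrected inhibition above about 18%, plus a signal ratio from 0.5 to 1.5, limit read from the data, passing the limit was not always enough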
APOBEC3G inh = APOBEC3G DNA deaminase inhibitors, primary screen, biochemical, fluorescence, single-stranded DNA substrate, uHTS. DNA dC->dU-editing enzyme APOBEC-3G (Homo sapiens), Q9HC16. recombinant A3G, ssDNA deamination FAM/TAMRA fluorescence. inhibition, % at 20 µM. 330,000 tested, 0.28% active;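 active = inhibition of at least 40% at 20 µM, with no more than 30% in the related APOBEC3A deaminase screen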
APOBEC3A inh = APOBEC3A ssDNA deaminase inhibitors, primary screen, selectivity assay for APOBEC3G inhibitor project, biochemical, FAM/TAMRA oligo cleavage fluorescence | DNA dC->dU-editing enzyme APOBEC-3A (Homo sapiens), P31941 | recombinant A3A, FAM/TAMRA ssDNA deamination fluorescence | inhibition, % at 20 µM | 330,000 tested, 0.41% active | AID 493011, 2011;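 active = at least 40% inhibition at 20 µM here, with at most 30% in a related deaminase screen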
VLA-4 inh = inhibition in human VLA-4 binding assay, primary screen, VLA-4 allosteric modulator project, MLPCN library, flow cytometry, VLA-4 expressing cells; Integrin alpha-4 (Homo sapiens), P13612; ligand binding flow cytometry; inhibition, % (about 7 µM as worked out from the volumes in the protocol); 330,000 tested, 0.2% active; AID 2557, 2010; in the data active = inhibition above about 50%
Target sequence (P13612 whole entry, looked up): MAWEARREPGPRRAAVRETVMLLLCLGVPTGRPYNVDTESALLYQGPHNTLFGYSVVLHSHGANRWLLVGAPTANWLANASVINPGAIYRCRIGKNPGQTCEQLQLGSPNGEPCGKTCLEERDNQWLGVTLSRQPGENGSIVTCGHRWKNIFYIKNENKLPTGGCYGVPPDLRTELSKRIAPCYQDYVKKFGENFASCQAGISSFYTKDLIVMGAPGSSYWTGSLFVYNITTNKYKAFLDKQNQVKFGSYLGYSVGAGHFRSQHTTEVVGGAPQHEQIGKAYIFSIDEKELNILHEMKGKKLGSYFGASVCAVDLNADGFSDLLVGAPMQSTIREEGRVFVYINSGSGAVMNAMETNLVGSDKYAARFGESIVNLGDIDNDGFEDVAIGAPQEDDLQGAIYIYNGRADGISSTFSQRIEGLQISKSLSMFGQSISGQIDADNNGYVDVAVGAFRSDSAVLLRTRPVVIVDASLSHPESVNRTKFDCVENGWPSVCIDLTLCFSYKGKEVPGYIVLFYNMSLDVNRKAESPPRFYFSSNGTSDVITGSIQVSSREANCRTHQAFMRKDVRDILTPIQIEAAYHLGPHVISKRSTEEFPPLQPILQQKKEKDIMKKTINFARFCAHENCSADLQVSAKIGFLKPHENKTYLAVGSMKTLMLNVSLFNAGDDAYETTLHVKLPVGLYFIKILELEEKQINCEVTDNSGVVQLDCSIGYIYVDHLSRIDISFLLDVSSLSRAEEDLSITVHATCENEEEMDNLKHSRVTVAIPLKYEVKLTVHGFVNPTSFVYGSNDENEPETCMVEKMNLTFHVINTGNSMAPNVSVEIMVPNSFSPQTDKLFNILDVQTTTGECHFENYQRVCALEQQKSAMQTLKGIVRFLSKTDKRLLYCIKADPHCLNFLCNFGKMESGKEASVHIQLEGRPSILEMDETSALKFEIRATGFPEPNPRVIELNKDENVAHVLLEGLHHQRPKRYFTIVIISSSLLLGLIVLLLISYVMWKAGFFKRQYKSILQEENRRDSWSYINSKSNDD
A number is an active result.

For COCCNc1c2c(nc3c(-c4ccccc4)c(C)nn13)CCC2 the results were beta cell repl inactive, CendR NRP1 mod 28, APOBEC3G inh inactive, APOBEC3A inh inactive and VLA-4 inh inactive.
For CC(C)n1ncc2c(C(=O)Nc3ccc(S(N)(=O)=O)cc3)cc(C3CC3)nc21 the results were beta cell repl inactive, CendR NRP1 mod 46, APOBEC3G inh inactive, APOBEC3A inh inactive and VLA-4 inh inactive.
CCOC(=O)C1=CNS(=O)(=O)NC1c1ccc(C(F)(F)F)cc1 (centres undefined) was read as CendR NRP1 mod inactive, APOBEC3G inh inactive and APOBEC3A inh inactive.
Screening CC(=O)c1ccc(S(=O)(=O)N2CCN(C(=O)c3cccc(S(=O)(=O)N4CC(C)OC(C)C4)c3)CC2)cc1 (centres undefined) returned CendR NRP1 mod inactive.
For COC(=O)c1c(NC(=O)CN2CCC3(O)CCCCC3C2c2cc(OC)ccc2OC)sc(C)c1C (centres undefined) the results were beta cell repl inactive, CendR NRP1 mod 27.1, APOBEC3G inh inactive, APOBEC3A inh inactive and VLA-4 inh inactive.
Cc1cc(C)cc(NC(=O)CCN2CCOCC2)c1 was read as beta cell repl inactive, CendR NRP1 mod inactive, APOBEC3G inh inactive, APOBEC3A inh inactive and VLA-4 inh inactive.
`CC1CC(C)CN(CC(=O)NNC(=O)COc2ccc(Cl)cc2)C1` (centres undefined) gave beta cell repl inactive, CendR NRP1 mod inactive, APOBEC3G inh inactive, APOBEC3A inh inactive and VLA-4 inh inactive.
Screening C=CC(=O)Nc1ccc(Nc2nc(NC3CCC(N(C)C)CC3)nc3c2ncn3C(C)C)cc1 (centres undefined) returned beta cell repl inactive, CendR NRP1 mod 27.0, APOBEC3G inh inactive, APOBEC3A inh inactive and VLA-4 inh inactive.
CC(O)CCC(=O)NNC(=S)Nc1ccccc1 (centres undefined) was read as beta cell repl inactive, CendR NRP1 mod inactive, APOBEC3G inh inactive, APOBEC3A inh inactive and VLA-4 inh inactive.
CC(C)Cc1ccc(C(C)C(=O)Nc2ccc(O)cc2)cc1 (centres undefined) was read as beta cell repl inactive, CendR NRP1 mod 38.0, APOBEC3G inh inactive, APOBEC3A inh inactive and VLA-4 inh inactive.
Cn1cc(S(=O)(=O)NCCc2ccccc2)c(=O)n(C)c1=O was read as beta cell repl inactive, CendR NRP1 mod inactive, APOBEC3G inh inactive, APOBEC3A inh inactive and VLA-4 inh inactive.
CN(CC(=O)Nc1ccc(F)cc1)C(=O)CNC(=O)C1CCCCC1 was read as beta cell repl inactive, CendR NRP1 mod inactive, APOBEC3G inh inactive, APOBEC3A inh inactive and VLA-4 inh inactive.
Cc1ccc(S(=O)(=O)N2CCC[C@H]2C(=O)NC2=NCCS2)cc1 was read as CendR NRP1 mod 24.
`Nc1ncnc2[nH]c(=S)[nH]c12` gave CendR NRP1 mod 29.
O=C1C2C(c3ccccc3)C=CC(c3ccccc3)C2C(=O)N1CCCO (centres undefined) was read as beta cell repl inactive, CendR NRP1 mod 22, APOBEC3G inh inactive, APOBEC3A inh inactive and VLA-4 inh inactive.
For CCOc1ccc(/C=N/OCC(=O)Nc2ccc3c(c2)OCO3)cc1 the results were beta cell repl inactive, CendR NRP1 mod 32.0, APOBEC3G inh inactive, APOBEC3A inh inactive and VLA-4 inh inactive.
CCOC(=O)c1cc(CC)sc1NC(=O)C1CC1 was read as beta cell repl inactive, CendR NRP1 mod inactive, APOBEC3G inh inactive, APOBEC3A inh inactive and VLA-4 inh inactive.
`O=C(Nc1cccc(C(F)(F)F)c1)C1Cc2c(-c3cccc(F)c3)ccnc2O1` (centres undefined) gave CendR NRP1 mod 29.9.
COc1ccc(N2CCN(C(=O)c3cccc(NC4=NC5CS(=O)(=O)CC5S4)c3)CC2)cc1 (centres undefined) was read as beta cell repl inactive, CendR NRP1 mod inactive, APOBEC3G inh inactive, APOBEC3A inh inactive and VLA-4 inh inactive.
